Shown is part of a subset that was picked to be rich in hits.
12-LOX inh = blocks human arachidonate 12S-lipoxygenase; P18054; purified 12hLO, xylenol orange hydroperoxide absorbance; Potency, µM (doses to about 108 µM), most hits filed as inhibitors; 580,000 compounds, 1.1% hits; AID 1671190
Target sequence (P18054 whole entry, looked up): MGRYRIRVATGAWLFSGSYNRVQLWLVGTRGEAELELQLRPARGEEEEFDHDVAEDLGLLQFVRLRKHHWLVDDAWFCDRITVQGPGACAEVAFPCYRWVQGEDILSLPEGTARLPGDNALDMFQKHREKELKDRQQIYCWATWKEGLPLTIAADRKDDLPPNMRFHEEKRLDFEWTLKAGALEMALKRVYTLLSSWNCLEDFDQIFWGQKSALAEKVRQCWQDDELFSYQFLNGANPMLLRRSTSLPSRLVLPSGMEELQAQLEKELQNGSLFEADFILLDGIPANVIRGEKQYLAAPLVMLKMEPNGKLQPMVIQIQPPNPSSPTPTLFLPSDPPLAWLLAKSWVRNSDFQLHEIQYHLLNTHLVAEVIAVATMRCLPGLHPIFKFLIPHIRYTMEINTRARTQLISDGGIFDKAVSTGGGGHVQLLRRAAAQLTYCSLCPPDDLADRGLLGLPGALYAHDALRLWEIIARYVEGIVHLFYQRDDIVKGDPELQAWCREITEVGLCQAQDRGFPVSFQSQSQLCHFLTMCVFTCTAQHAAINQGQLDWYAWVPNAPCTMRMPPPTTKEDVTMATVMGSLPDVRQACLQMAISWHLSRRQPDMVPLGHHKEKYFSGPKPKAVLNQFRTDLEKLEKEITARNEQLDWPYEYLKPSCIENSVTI
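Purified human 12hLO at 150 nM in 25 mM Hepes, 0.01% Triton X-100, pH 7.0, preincubated 15 min at room temperature with compound. Reaction started with 40 uM arachidonic acid, 30 min at room temperature. Hydroperoxide measured by Fe-xylenol orange, 573/405 nm absorbance ratio.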
IL1B secr inh = inflammasome signaling inhibition, IL-1 beta readout; THP-1 LPS/ATP IL-1B secretion, AlphaLISA, 16 h; active compounds read low; activity change, % at 57.5 µM; 360,000 compounds, 4.7% hits; AID 743279; in the data active means activity change below about -50%; inconclusive means mostly about -30% to -49%
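THP-1 cells pretreated 1 hr with compounds (up to 57.5 uM final), then stimulated with LPS (250 ng/mL final) plus ATP (1.25 mM final); secreted IL-1B measured by AlphaLISA after 16 hr, decreased signal indicating inhibition.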
TDP1 cell noCPT = qHTS for Inhibitors of human tyrosyl-DNA phosphodiesterase 1 (TDP1): qHTS in cells in absence of CPT; DT40 Tdp1-/- hTDP1 cells, no CPT, ATP luminescence, 48 h; Potency, µM (titrated, usually from 46.2 µM), actives largely listed as inhibitors; 420,000 compounds, 15% hits; further: nearly all actives have a fitted effect of over 55% in size
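Readout: luminescence from CellTiter-Glo after 30 min in the dark at RT. Cells: DT40 Tdp1-/- with stable hTDP1, 400/well. Exposure: compounds alone, ≥48 hr, 37 °C.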
TDP1 cell CPT = growth inhibition of DT40 Tdp1-/-;hTDP1 cells with camptothecin (screen for TDP1 inhibitors) | Potency, µM (doses to about 46.2 µM), most hits filed as inhibitors | chicken DT40 Tdp1-/-;hTDP1 cells + 20 nM CPT, ATP luminescence, 48 h | 420,000 compounds, 12% hits; further: nearly all actives have a fitted effect of over 55% in size
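Chicken DT40 Tdp1-/- cells stably complemented with human TDP1 were seeded at 400 cells/well in medium containing 20 nM camptothecin, exposed to pin-transferred compounds, and grown at 37 °C for at least 48 hr. Viability was read as ATP luminescence.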
HT1080NT lethal = kills 2HG-producing HT-1080-NT fibrosarcoma cells; HT-1080-NT fibrosarcoma viability, CellTiter-Glo ATP luminescence, 48 h; Potency, µM (top dose mostly 46.1 µM), actives largely listed as cytotoxic; 360,000 compounds, 1.6% hits;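 further: NT is the 2HG producing partner of a matched IDH1 knockdown line; nearly all actives have a fitted effect of over 55% in size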
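Toxicity toward the 2HG-producing NT line was scored as %Activity, normalised to DMSO and no-cell wells, from CellTiter-Glo luminescence after 48 hours' treatment.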
HT1080 IDH1KD tx = kills HT-1080 cells with IDH1 knockdown. HT-1080 IDH1 knockdown viability, ATP luminescence, 48 h. Potency, µM (top dose mostly 46.1 µM), actives largely listed as cytotoxic. 360,000 compounds, 2% hits. AID 686971
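After a 2 h attachment period, IDH1KD HT-1080 cells took pin-transferred compound for 48 h at 37 °C; ATP-based luminescence after 10 min room-temperature reagent incubation reported viability.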
Of the large screens only hits and unclear results are named; the others gave an inactive call; ! = not confirmed by another sample. Unless noted, the call rests on the fitted dose curve; in most records, active means well fitted curve in the direction sought with a large enough effect; inconclusive means small, poorly fitted or top-dose-only effect, or another doubt; inactive means no such curve, though single readings can be large; an effect the other way counts as inactive or inconclusive.

O=C(COC(=O)c1ccc(O)cc1)Nc1ccc2c(c1)OCO2	TDP1 cell noCPT 11.6µM, TDP1 cell CPT inconclusive
COC(=O)C1CCNC1 (stereo unspecified)	none (no result: IL1B secr inh, TDP1 cell noCPT, TDP1 cell CPT, HT1080NT lethal, HT1080 IDH1KD tx)
O=C(COc1ccccc1-c1ccccc1)NCc1cccc(Cl)c1	TDP1 cell noCPT inconclusive, TDP1 cell CPT 21µM
O=c1c2ccccc2nc2n1C(CSCc1ccc(Cl)cc1)CS2 (stereo unspecified)	TDP1 cell noCPT 16µM, TDP1 cell CPT 10µM
CC(=O)N1CCN(c2ccccc2NC(=O)c2cc(Br)ccc2Cl)CC1	TDP1 cell noCPT inconclusive
CCOC(=O)c1c(-c2cccs2)csc1NC(=O)c1ccco1	none
COc1ccc(OC)c(NC(=O)c2ccc3c(c2)OCO3)c1	none
O=C(/C=C/c1ccccc1Cl)Nc1ccccc1	IL1B secr inh -65
COc1cc(-c2ccc3oc(-c4cccc(C)c4)c(C#CC4(O)CCCCC4)c3c2)cc(OC)c1OC	IL1B secr inh -63, TDP1 cell noCPT 16µM, TDP1 cell CPT 16µM
Cc1ccc(OCC(=O)Nc2ccccc2N2CCCC2)c(C)c1	IL1B secr inh inconclusive, TDP1 cell noCPT 29µM, TDP1 cell CPT inconclusive
CC(C)NC(=O)[C@@H]1CSC2c3ccccc3C(=O)N21 (stereo partly specified)	none
CN(C)S(=O)(=O)c1ccc(C(=O)OCC(=O)Nc2ccc3c(c2)OCO3)cc1	none
Cc1cc(N/N=C/c2ccc(O)cc2O)nc(N2CCOCC2)n1	none
Cc1ccccc1OCC(=O)NCc1ccccc1	none
NC(=O)NC(=O)COC(=O)c1ccc(OC(F)(F)F)cc1	none
COc1ccc(C(C)=O)c(OCc2ccccc2C#N)c1	none (no result: IL1B secr inh, TDP1 cell noCPT, TDP1 cell CPT, HT1080NT lethal, HT1080 IDH1KD tx)
Cc1ccc(NC(=O)C2CCCN(c3ncnc4c3nc3n4CCCCC3)C2)cc1F (stereo unspecified)	TDP1 cell noCPT 23µM, TDP1 cell CPT 18µM (no result: IL1B secr inh, HT1080NT lethal, HT1080 IDH1KD tx)
Cn1c(=O)[nH]c(=O)c2c1nc(N1CCN(Cc3ccccc3)CC1)n2CCc1ccccc1	none (no result: IL1B secr inh, TDP1 cell noCPT, TDP1 cell CPT, HT1080NT lethal, HT1080 IDH1KD tx)
CCOC(=O)C1(CCOc2ccccc2)CCN(C(=O)c2ccc(-n3cccn3)cc2)CC1	TDP1 cell noCPT 21µM, TDP1 cell CPT inconclusive, HT1080 IDH1KD tx inconclusive
O=C(O)c1c2c(nc3ccc(S(=O)(=O)N4CCC(C(=O)NCc5ccc(Cl)cc5)CC4)cc13)CCCC2	12-LOX inh 25.1µM
COc1ccc(C2CC(c3ccccc3)=NN2S(=O)(=O)c2ccccc2)c(OC)c1 (stereo unspecified)	TDP1 cell noCPT 21µM, TDP1 cell CPT inconclusive
COc1ccc2oc(=O)c(-c3nc(-c4ccccc4Cl)no3)cc2c1	none (no result: IL1B secr inh, TDP1 cell noCPT, TDP1 cell CPT, HT1080NT lethal, HT1080 IDH1KD tx)
Nc1nc(CN2CCN(C(=O)c3ccc(OC(F)F)cc3)CC2)nc2ccccc12	none (no result: IL1B secr inh, TDP1 cell noCPT, TDP1 cell CPT, HT1080NT lethal, HT1080 IDH1KD tx)
CC(OC(=O)/C=C/c1ccc2ccccc2n1)C(=O)N(C)c1ccccc1 (stereo unspecified)	TDP1 cell noCPT inconclusive, TDP1 cell CPT inconclusive
O=C(CN1CCOCC1)N/N=C/c1ccc(C(=O)O)cc1	none
COc1ccc(S(=O)(=O)N(C)c2ccc(C(=O)N3CCOCC3)cc2)cc1	TDP1 cell noCPT inconclusive
CCc1ccc(C(=O)N2C[C@@H](CO)[C@H](c3nc(CCOC)no3)C2)cc1	none (no result: IL1B secr inh, TDP1 cell noCPT, TDP1 cell CPT, HT1080NT lethal, HT1080 IDH1KD tx)
CCN1/C(=C/C(C)=C/c2sc3ccccc3[n+]2CC)Sc2ccccc21	12-LOX inh 35.5µM!, IL1B secr inh -97.5, TDP1 cell noCPT 0.184µM, TDP1 cell CPT 0.184µM, HT1080NT lethal 10.3µM, HT1080 IDH1KD tx 1.46µM
Cc1cccc(CN2CCNc3cnc(OCc4cccnc4)cc3C2)c1	none (no result: IL1B secr inh, TDP1 cell noCPT, TDP1 cell CPT, HT1080NT lethal, HT1080 IDH1KD tx)
O=C(NCc1ccc(F)cc1Cl)C1CCN(C(=O)c2ncn3c2COC(c2ccccc2)C3)CC1 (stereo unspecified)	none (no result: IL1B secr inh, TDP1 cell noCPT, TDP1 cell CPT, HT1080NT lethal, HT1080 IDH1KD tx)
CCOC(=O)c1c(NC(=O)c2cccs2)sc2c1CC(C)(C)OC2	12-LOX inh inconclusive, IL1B secr inh inconclusive, TDP1 cell noCPT 26µM, TDP1 cell CPT inconclusive
CCC(C)c1ccc(NC(=O)C2CCCN(c3ncccn3)C2)cc1 (stereo unspecified)	TDP1 cell noCPT 18µM, TDP1 cell CPT 21µM, HT1080NT lethal inconclusive, HT1080 IDH1KD tx inconclusive
CCCCCCN1C[C@H](n2cc(-c3ccc(F)cc3)nn2)[C@@H](O)C[C@@H]1c1ccc(C)cc1	12-LOX inh inconclusive, TDP1 cell noCPT 13µM, TDP1 cell CPT 13µM
O=C(Cn1cc(S(=O)(=O)Cc2ccccc2)c2ccccc21)Nc1ccccc1	none (no result: 12-LOX inh)
CCOC(=O)CNC(=O)CNC(=O)c1ccc(OCC(C)C)cc1	TDP1 cell noCPT 21µM, TDP1 cell CPT inconclusive
CCCCOc1ccc(CN2CCCCC2)cc1	none
CCCCc1nn2cc(-c3ccc(F)cc3)nc2s1	none (no result: IL1B secr inh, TDP1 cell noCPT, TDP1 cell CPT, HT1080NT lethal, HT1080 IDH1KD tx)
CN(C)c1ccc(C(=S)Nc2ccccc2)cc1	TDP1 cell noCPT 16µM, TDP1 cell CPT inconclusive
Cc1scc(-c2n[nH]c(=S)n2C(C)c2ccccc2)c1C (stereo unspecified)	12-LOX inh inconclusive, TDP1 cell noCPT 16.4µM, TDP1 cell CPT inconclusive
COc1ccc(-n2nc(C(=O)NCC(=O)Nc3cc(OC)c(OC)c(OC)c3)c3ccccc3c2=O)cc1Cl	TDP1 cell noCPT 1.6µM, TDP1 cell CPT inconclusive
CC(C(=O)NCc1ccc2c(c1)OCO2)n1nc(-c2ccccc2)c2ccccc21 (stereo unspecified)	none (no result: IL1B secr inh, TDP1 cell noCPT, TDP1 cell CPT, HT1080NT lethal, HT1080 IDH1KD tx)

Screening results: PubChem, National Center for Advancing Translational Sciences (NCATS)
